Laboratory results taken from PubChem BioAssay (NCATS).
Results filed as inconclusive are left out. Unmarked numbers belong to inactive results. Unless noted, calls follow the shape of the dose curve; as a rule, active = well fitted curve in the direction sought with a large enough effect; inconclusive = small, poorly fitted or top-dose-only effect, or another doubt; inactive = no such curve, though single readings can be large; an effect the other way counts as inactive or inconclusive.

Target: Luciferin 4-monooxygenase (Photinus pyralis) (UniProt P08659)
Experiment: Biochemical firefly luciferase enzyme assay for NPC (AID 624030);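 also: purified P. pyralis luciferase at 10 nM with luciferin and ATP substrate; 0% = DMSO and -100% = full luciferase inhibition by PTC124 control; nearly all actives have a fitted effect of over 70% in size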
Conditions: purified P. pyralis luciferase, luminescence, 5 min; series mostly up to 58.6 µM; activity change, negative = inhibition: at the top concentration
Method in brief: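 Purified P. pyralis luciferase at 10 nM in 50 mM Tris Acetate (final), luminescence read within 5 minutes of enzyme addition to compounds. Activity normalised to PTC124 versus DMSO; concentration-response curves classed by r2, magnitude and activity.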

Luciferin 4-monooxygenase (Photinus pyralis), sequence (P08659 whole entry, looked up): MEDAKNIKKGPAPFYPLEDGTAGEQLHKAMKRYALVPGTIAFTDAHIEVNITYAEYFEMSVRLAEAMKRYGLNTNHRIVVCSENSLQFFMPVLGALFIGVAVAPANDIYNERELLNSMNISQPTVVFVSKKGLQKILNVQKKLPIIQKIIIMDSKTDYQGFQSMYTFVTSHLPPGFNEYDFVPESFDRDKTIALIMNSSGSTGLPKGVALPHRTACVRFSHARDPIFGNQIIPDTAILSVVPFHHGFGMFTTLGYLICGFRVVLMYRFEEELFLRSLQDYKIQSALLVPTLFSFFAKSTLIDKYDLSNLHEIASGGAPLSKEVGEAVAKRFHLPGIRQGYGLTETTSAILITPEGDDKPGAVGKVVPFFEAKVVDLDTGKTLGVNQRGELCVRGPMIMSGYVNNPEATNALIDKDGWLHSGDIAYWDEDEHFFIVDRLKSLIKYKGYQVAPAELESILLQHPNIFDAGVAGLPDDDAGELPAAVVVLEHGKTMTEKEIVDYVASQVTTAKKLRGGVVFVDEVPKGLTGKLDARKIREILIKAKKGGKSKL

Compound	activity change, negative = inhibition [%]
CC1=CCC(C(C)(C)O)CC1 (stereo not given)	1.67
O=CCCCC=O	0.049
CCCCC/C=C\C/C=C\CCCCCCCC(=O)O	-11.4
CCCCCCCC(=O)O	-3.96
CCCCCCCC/C=C\CCCCCCCC(=O)O	-15.1
O=C(O)CCC(=O)C(=O)O	-1.19
CC(O)CO (stereo not given)	0.934
O=S(=O)(O)O	-0.566
CC1=C(/C=C/C(C)=C/C=C/C(C)=C/CO)C(C)(C)CCC1	0.835
CC(C)=O	0.56
CCOc1ccc2c(c1)C(C)=CC(C)(C)N2	-22.2
CCOC(C)=O	0.47

Test system: not listed separately
Experiment: S16 Schwann cell viability assay (CellTiter-Glo assay) (AID 624031);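 also: cellular ATP luminescence as a viability measure; plate controls were DMSO-treated cells for no effect and cell-free wells for full effect; nearly all actives have a fitted effect of over 70% in size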
Conditions: S16 rat Schwann cells viability, 24 h; series mostly up to 57.5 µM; activity change, negative = cytotoxicity: at the top concentration
Method in brief: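 Luminescent ATP read-out (CellTiter-Glo) after 24 h compound exposure of native S16 rat Schwann cells at 37 °C. Signals were normalized between cell-free wells and DMSO-treated cells, set as 0% activity.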

Compound	activity change, negative = cytotoxicity [%]
CC1=CCC(C(C)(C)O)CC1 (stereo not given)	-19.3
O=CCCCC=O	4.14
CCCCCCCC(=O)O	0.391
CCCCCCCC/C=C\CCCCCCCC(=O)O	13.6
O=C(O)CCC(=O)C(=O)O	14.4
CC(O)CO (stereo not given)	8.6
O=S(=O)(O)O	9.9
CCCCC(CC)COC(=O)CC(C(=O)OCC(CC)CCCC)S(=O)(=O)O (stereo not given)	0
CC1=C(/C=C/C(C)=C/C=C/C(C)=C/CO)C(C)(C)CCC1	-5.86
CC(C)=O	-1.11
IC(I)I	2.79
CCOc1ccc2c(c1)C(C)=CC(C)(C)N2	-0.39
CC1(C)C(C=C(Cl)Cl)C1C(=O)OCc1cccc(Oc2ccccc2)c1 (stereo not given)	11
CCOC(C)=O	0.693

Test system: not listed separately
Experiment: S16 Schwann cell PMP22 intronic element firefly luciferase assay (AID 624032);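 also: plate controls were DMSO for no effect and PTC124 positive control mean for full effect; nearly all actives have a fitted effect of over 30% in size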
Conditions: S16 rat Schwann cells, PMP22 element FLuc, 24 h; series mostly up to 57.5 µM; activity change, negative = inhibition: at the top concentration
Method in brief: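 Rat S16 Schwann cells stably carrying firefly luciferase driven by a PMP22 intronic element, in 10% FBS, treated 24 h at 37 C. ONE-Glo luminescence normalized to PTC124 control and DMSO (0%); curves classed by r2, magnitude and activity.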

Compound	activity change, negative = inhibition [%]
CC1=CCC(C(C)(C)O)CC1 (stereo not given)	-24.5
O=CCCCC=O	-16.2
CCCCC/C=C\C/C=C\CCCCCCCC(=O)O	-10
CCCCCCCC(=O)O	0.981
O=C(O)CCC(=O)C(=O)O	1.36
CC(O)CO (stereo not given)	11
O=S(=O)(O)O	1.73
CCCCC(CC)COC(=O)CC(C(=O)OCC(CC)CCCC)S(=O)(=O)O (stereo not given)	13.7
CC(C)=O	-11.7
IC(I)I	4.39
CCOc1ccc2c(c1)C(C)=CC(C)(C)N2	-7.44
CC1(C)C(C=C(Cl)Cl)C1C(=O)OCc1cccc(Oc2ccccc2)c1 (stereo not given)	6.25
CCOC(C)=O	-5.46

Test system: not listed separately
Experiment: S16 Schwann cell PMP22 intronic element beta-lactamase assay (AID 624044; calls by dose curve;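 also: 0% = DMSO and -100% = potassium clavulanate positive control; nearly all actives have a fitted effect of over 15% in size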)
Conditions: S16 rat Schwann cells, PMP22 element beta-lactamase FRET, 24 h; series mostly up to 38.3 µM; ratio activity, negative = inhibition: at the top concentration
Method in brief: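 Rat S16 Schwann cells with beta-Lac driven by a PMP22 intronic element, compound-treated 24 h at 37 °C. LiveBLAzer FRET B/G read: 460 nm normalized to potassium clavulanate vs DMSO; 535 nm FRET as viability; concentration-effect curves classified.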

Compound	ratio activity, negative = inhibition [%]
CC1=CCC(C(C)(C)O)CC1 (stereo not given)	2.74
O=CCCCC=O	1.89
CCCCC/C=C\C/C=C\CCCCCCCC(=O)O	-10.2
CCCCCCCC/C=C\CCCCCCCC(=O)O	-0.944
CC(O)CO (stereo not given)	1.44
O=S(=O)(O)O	-1.65
CCCCC(CC)COC(=O)CC(C(=O)OCC(CC)CCCC)S(=O)(=O)O (stereo not given)	-1.6
IC(I)I	3.66
CCOc1ccc2c(c1)C(C)=CC(C)(C)N2	-0.479
CC1(C)C(C=C(Cl)Cl)C1C(=O)OCc1cccc(Oc2ccccc2)c1 (stereo not given)	-7.76
CCOC(C)=O	0.295
